Results filed as inconclusive are left out. A number with no mark means an inactive call. The source made the active and inactive calls. Calls follow the shape of the dose curve; as a rule, active = well fitted curve in the direction sought with a large enough effect; inconclusive = small, poorly fitted or top-dose-only effect, or another doubt; inactive = no such curve, though single readings can be large; an effect the other way counts as inactive or inconclusive.

Experiment [1] concerns TAB109. Briefly: qHTS profiling for inhibitors of Plasmodium falciparum proliferation (AID 504749). Also: nearly all actives have a fitted effect of over 60% in size. Also: potency is read from the fitted curve at half-maximal effect. Conditions: P. falciparum in erythrocytes, SYBR Green DNA, 72 h; series mostly up to 28.7 µM. An outline of the steps: (§1)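 Readout was DNA-dye fluorescence from lysed cultures, ex 485/em 535 nm. Parasitized red cells had grown 72 h with compound; data scaled between 0.29 uM artemisinin and DMSO wells and corrected using vehicle-only plates.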
A general note: Quantitative high-throughput screening tests each substance at several concentrations.

The test system of experiment [2] is TAB113. Described as above. The note with it: P. falciparum in erythrocytes, SYBR Green DNA, 72 h; series mostly up to 28.7 µM. Summed up: as §1
In experiment [3] the test system is TAB165. Described as above. Conditions: P. falciparum in erythrocytes, SYBR Green DNA, 72 h; series mostly up to 28.7 µM. Summed up: as §1
The subject of experiment [4] is W2. The description is as above. Conditions: P. falciparum in erythrocytes, SYBR Green DNA, 72 h; series mostly up to 28.7 µM. An outline of the steps: as §1
Experiment [5] relates to CRL-7250. Description: Cytotoxic Profiling of Annotated Libraries Using Quantitative High-Throughput Screening (AID 1296008). Also: nearly all actives have a fitted effect of over 60% in size. As to max response: % is scaled to controls: 0 for no effect and ±100 for the full control effect. The note with it: Five cell lines viability, CellTiter-Glo ATP luminescence, 48-72 h; max response: active compounds read low. Summed up:
(§2)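 Cells exposed to compounds for 48 or 72 hr at 37 degrees Celsius. Viability read as ATP-coupled luminescence with CellTiter-Glo after 10 min at room temperature.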
A general note: ATP-based viability assays read luminescence as a measure of living cells.

Experiment [6] relates to HEK293. The experiment is described as above. Conditions: Five cell lines viability, CellTiter-Glo ATP luminescence, 48-72 h; max response: active compounds read low. Summed up:
as §2

The test system of experiment [7] is HaCat. Described as above. The note with it: Five cell lines viability, CellTiter-Glo ATP luminescence, 48-72 h; max response: active compounds read low. An outline of the steps: as §2
Experiment [8] relates to KB-3-1. The description is as above. Conditions: Five cell lines viability, CellTiter-Glo ATP luminescence, 48-72 h; max response: active compounds read low. Summed up: as §2
Experiment [9] relates to NIH3T3. The experiment is described as above. Conditions: Five cell lines viability, CellTiter-Glo ATP luminescence, 48-72 h; max response: active compounds read low. Summed up: as §2
The subject of experiment [10] is MCC-13. Description: qHTS assay to identify novel small-molecules to repurpose for Merkel cell carcinoma treatment (AID 1296009). Also: nearly all actives have a fitted effect of over 60% in size. Conditions: MCC and control cell lines, CellTiter-Glo viability, 72 h; series mostly up to 46 µM. An outline of the steps: (§3)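 Cells were incubated with compound for 72 hr at 37 degree celsius before CellTiter-Glo addition. Luminescence was normalized with no-cell wells as full cytotoxicity and DMSO as baseline.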

Experiment [11] concerns MCC-26. The description is as above. The note with it: MCC and control cell lines, CellTiter-Glo viability, 72 h; series mostly up to 46 µM. Summed up:
as §3

For experiment [12], the system named is MKL-1. The description is as above. The note with it: MCC and control cell lines, CellTiter-Glo viability, 72 h; series mostly up to 46 µM. Summed up:
as §3

The test system of experiment [13] is MKL-2. Described as above. Conditions: MCC and control cell lines, CellTiter-Glo viability, 72 h; series mostly up to 46 µM. An outline of the steps:
as §3

Experiment [14] deals with UISO. Described as above. The note with it: MCC and control cell lines, CellTiter-Glo viability, 72 h; series mostly up to 46 µM. Summed up: as §3
Experiment [15] deals with WaGa. Described as above. Conditions: MCC and control cell lines, CellTiter-Glo viability, 72 h; series mostly up to 46 µM. Summed up:
as §3

In experiment [16] the test system is C33A. Briefly: Primary qHTS to identify gynecologic anti-cancer compounds using libraries of approved drugs and bioactive compounds (AID 1345084). Also: % is scaled to controls: 0 for no effect and ±100 for the full control effect; nearly all actives have a fitted effect of over 55% in size. The note with it: Gynecologic cancer cell panel viability, ATPlite luminescence, 48 h; series mostly up to 57.5 µM. Summed up:
(§4)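 Measured: luminescence after ATPlite addition (15 min, RT). Exposure: 48 h, 37 C, 5% CO2.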

The test system of experiment [17] is CAOV3. The description is as above. Conditions: Gynecologic cancer cell panel viability, ATPlite luminescence, 48 h; series mostly up to 57.5 µM. An outline of the steps:
as §4

In experiment [18] the test system is HEK293T. Description: qHTS assay to identify novel small-molecules to repurpose for Merkel cell carcinoma treatment (AID 1296009). Also: nearly all actives have a fitted effect of over 60% in size. Conditions: MCC and control cell lines, CellTiter-Glo viability, 72 h; at 44.8 µM (top of the series) unless noted. Summed up: as §3
Experiment [19] concerns HACAT. The description is as above. Conditions: MCC and control cell lines, CellTiter-Glo viability, 72 h; at 44.8 µM (top of the series) unless noted. An outline of the steps: as §3
The subject of experiment [20] is NIH3T3. Described as above. The note with it: MCC and control cell lines, CellTiter-Glo viability, 72 h; at 44.8 µM (top of the series). An outline of the steps: as §3

On to `O=C(NCCc1c[nH]c2ccccc12)c1cccnc1`, for which the Potency result in experiment [1], in experiment [2], in [3], in experiment [4], in experiment [10] and in experiment [11] was “inactive” throughout. In addition, the Potency entry in [12], in experiment [13], in [14], in experiment [15], in experiment [16] and in experiment [17] was “inactive” in each case. For the same compound, the max response is 2.2% in experiment [5]; -10.1% in experiment [6]; -2.67% in experiment [7]; -10.3% in [8]; 0.897% in experiment [9].

As for `CN(C)C(=O)Nc1ccc(Cl)c(Cl)c1`, the Potency result in [1], in [2], in experiment [3], in [10], in experiment [11] and in experiment [12] was “inactive” throughout. Besides, the Potency result in experiment [13], in experiment [14], in experiment [15] and in experiment [16] was “inactive” each time. Besides, the max response was 2.46% in [5]; 3.61% in experiment [6]; -27.1% in experiment [7]; -25.2% in experiment [8]; -5.25% in experiment [9].

As to `CCNC(=O)/C=C/c1cccc(Br)c1`, the Potency result in experiment [2], in [4], in experiment [10], in [11], in experiment [12] and in experiment [13] was “inactive” throughout. The Potency entry in [14], in experiment [15], in experiment [16] and in [17] was “inactive” throughout. The compound was called inactive in experiment [5]. The max response in experiment [6] was -0.855%; in [7], 0.498%; in experiment [8], -0.104%; in experiment [9] it was -21%.

With `CCOCCn1c(N2CCCN(C)CC2)nc2ccccc21`, the Potency result in experiment [2], in [3], in experiment [10], in experiment [11], in experiment [12] and in experiment [13] was “inactive” in each case. Besides, the Potency result in experiment [14], in experiment [15], in experiment [16] and in [17] was “inactive” each time. For the same compound, the Potency in [4] is 4.78 µM (active). The max response in [5] is -16.3%; in experiment [6], -5.73%; in experiment [7], 1.76%; in experiment [8] it was -16.6%; in experiment [9], -0.586%.

Consider `CC(=O)O[C@H]1C[C@@H]2CC[C@@H]3[C@H](CC[C@@]4(C)[C@H]3C[C@H]([N+]3(C)CCCCC3)[C@@H]4OC(C)=O)[C@@]2(C)C[C@@H]1N1CCCCC1`, for which the Potency entry in experiment [2], in [10], in experiment [11], in [12], in experiment [13] and in experiment [14] was “inactive” throughout. For the same compound, the Potency result in experiment [15], in [16] and in experiment [17] was “inactive” each time. The Potency in experiment [4] was 12 µM (active). Besides, the max response was -0.866% in experiment [5]; 1.01% in experiment [6]; 3.88% in experiment [7]; -0.262% in [8]; 3.84% in experiment [9].

Turning to `Cc1cc(-c2ccccc2)nnc1NCCN1CCOCC1`, the Potency entry in experiment [2], in experiment [3], in experiment [10], in experiment [11], in experiment [12] and in [13] was “inactive” in each case. The Potency entry in [14], in experiment [15] and in experiment [16] was “inactive” throughout. The max response in experiment [5] is -17.2%; in [6], 1.05%; in experiment [7] it was -33.8%; in [8] it was -13.9%; in experiment [9], -3.42%.

`NS(=O)(=O)c1ccc(Cl)c(S(N)(=O)=O)c1`: the compound was classed as inactive in experiment [18].

Regarding `N#CCC(=O)NN`, the compound was classed as inactive in experiment [19].

As to `NC1CCN(c2nc3c(cc2F)c(=O)c(C(=O)O)cn3-c2ccc(F)cc2F)C1` (centres undefined), the Potency in experiment [4] was 5.36 µM (active). Moreover, the outcome in experiment [5], in [7], in experiment [9], in experiment [19] and in experiment [20] was inactive. Also, in [8], the max response was 1.57%. Besides, the Potency result in [10], in [11], in [12], in [13], in [14] and in experiment [15] was “inactive” in each case. Further, the Potency entry in [16] and in [17] was “inactive” throughout.

For the origin of these results see PubChem BioAssay (NCATS).
